Reference: the supplement of paper PMC11732987, “Enantioselective OTUD7B fragment discovery through chemoproteomics screening and high-throughput optimisation” (Communications Chemistry, 2025)
A number with no mark means an inactive call.

Key:
Test in all cases: log2 ratio of Biotin-Ahx-Ub-VS probe labelling (fragment/DMSO); higher = less target engagement (more negative = stronger competition), active = hit call of the paper (q ≤ 0.05, log2 ratio ≤ -1)
Conditions in all cases: compound concentration: 200 uM; treatment time: 3 h
OTUD6B = target: T1, OTUD6B (UniProt Q8N6M0)
T1 sequence (whole entry): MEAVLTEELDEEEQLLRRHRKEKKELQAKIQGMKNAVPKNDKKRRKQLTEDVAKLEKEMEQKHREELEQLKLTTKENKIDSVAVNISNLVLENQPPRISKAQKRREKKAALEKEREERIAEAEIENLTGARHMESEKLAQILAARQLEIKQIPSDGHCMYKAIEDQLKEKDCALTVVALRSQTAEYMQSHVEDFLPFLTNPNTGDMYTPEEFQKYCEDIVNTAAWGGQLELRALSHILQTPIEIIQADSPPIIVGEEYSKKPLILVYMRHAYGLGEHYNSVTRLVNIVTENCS
Outline: (§1)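 HEK293T lysate in Tris/CHAPS/IGEPAL buffer with protease inhibitors (495 µg per sample) was given fragment at 200 µM or vehicle for 3 h, in triplicate. It then received Biotin-Ahx-Ub-VS at 0.5 µM final for 1 h. Labelled DUBs were NeutrAvidin-enriched, digested with LysC and trypsin, and run by diaPASEF LC-MS/MS. Values are average log2 fragment/vehicle ratios by unpaired t-test on global-median-normalised Spectronaut quantities of proteins with ≥2 unique peptides.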

OTUD7B = target: T2, OTUD7B (UniProt Q6GQQ9)
T2 sequence (whole entry): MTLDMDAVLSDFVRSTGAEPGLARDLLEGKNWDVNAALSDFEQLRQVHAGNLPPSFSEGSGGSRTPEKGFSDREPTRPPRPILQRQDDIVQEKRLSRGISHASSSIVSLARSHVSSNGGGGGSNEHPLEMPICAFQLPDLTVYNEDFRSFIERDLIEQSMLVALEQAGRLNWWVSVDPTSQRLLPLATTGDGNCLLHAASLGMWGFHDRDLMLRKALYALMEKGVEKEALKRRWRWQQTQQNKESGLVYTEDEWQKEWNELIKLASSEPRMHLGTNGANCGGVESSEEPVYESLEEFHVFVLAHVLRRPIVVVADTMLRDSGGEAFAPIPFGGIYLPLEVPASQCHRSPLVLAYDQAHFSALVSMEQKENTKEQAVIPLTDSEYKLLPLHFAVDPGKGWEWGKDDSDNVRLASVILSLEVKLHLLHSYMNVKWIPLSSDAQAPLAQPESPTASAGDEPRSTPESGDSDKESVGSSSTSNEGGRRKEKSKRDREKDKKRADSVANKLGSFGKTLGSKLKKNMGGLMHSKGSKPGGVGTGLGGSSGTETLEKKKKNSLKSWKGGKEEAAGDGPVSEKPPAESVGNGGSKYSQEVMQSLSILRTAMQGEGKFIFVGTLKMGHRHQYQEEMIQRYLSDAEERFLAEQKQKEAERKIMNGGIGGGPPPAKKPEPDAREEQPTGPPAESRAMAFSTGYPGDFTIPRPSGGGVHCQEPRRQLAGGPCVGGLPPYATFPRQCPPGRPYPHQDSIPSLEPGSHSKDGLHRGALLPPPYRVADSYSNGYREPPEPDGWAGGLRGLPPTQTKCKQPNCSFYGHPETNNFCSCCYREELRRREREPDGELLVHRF
Outline: as §1

PRPF8 = PRPF8 (UniProt Q6P2Q9)
Outline: as §1

PSMD7 = target: T3, PSMD7 (UniProt P51665)
T3 sequence (whole entry): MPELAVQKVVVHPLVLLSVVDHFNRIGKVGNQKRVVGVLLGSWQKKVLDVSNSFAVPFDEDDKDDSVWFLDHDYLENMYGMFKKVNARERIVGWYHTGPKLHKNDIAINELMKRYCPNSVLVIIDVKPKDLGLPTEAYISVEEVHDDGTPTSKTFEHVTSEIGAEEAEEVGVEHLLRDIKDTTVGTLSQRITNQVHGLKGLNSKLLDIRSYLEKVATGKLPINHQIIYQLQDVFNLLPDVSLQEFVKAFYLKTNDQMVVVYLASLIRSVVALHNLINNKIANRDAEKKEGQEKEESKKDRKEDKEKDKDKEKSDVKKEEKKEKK
Outline: as §1

UCHL1 = UCHL1 (UniProt P09936)
Outline: as §1

UCHL3 = target: T4, UCHL3 (UniProt P15374)
T4 sequence (whole entry): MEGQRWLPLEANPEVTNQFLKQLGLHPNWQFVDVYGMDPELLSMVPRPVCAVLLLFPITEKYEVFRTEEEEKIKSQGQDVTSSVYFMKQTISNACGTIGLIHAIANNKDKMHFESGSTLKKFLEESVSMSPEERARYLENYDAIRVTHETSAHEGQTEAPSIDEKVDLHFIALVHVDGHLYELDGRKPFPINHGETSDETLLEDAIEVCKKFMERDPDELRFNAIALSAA
Outline: as §1

UCHL5 = target: T5, UCHL5 (UniProt Q9Y5K5)
T5 sequence (whole entry): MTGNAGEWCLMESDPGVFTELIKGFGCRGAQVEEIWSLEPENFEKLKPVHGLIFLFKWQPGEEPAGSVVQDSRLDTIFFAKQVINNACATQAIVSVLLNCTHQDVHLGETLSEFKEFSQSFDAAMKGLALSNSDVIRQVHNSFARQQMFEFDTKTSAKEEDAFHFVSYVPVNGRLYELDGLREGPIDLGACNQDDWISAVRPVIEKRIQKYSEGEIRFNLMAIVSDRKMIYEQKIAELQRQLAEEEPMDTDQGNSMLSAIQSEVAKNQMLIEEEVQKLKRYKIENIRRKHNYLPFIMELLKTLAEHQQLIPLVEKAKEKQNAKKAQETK
Outline: as §1

USP10 = USP10 (UniProt Q14694)
Outline: as §1

USP15 = target: T6, USP15 (UniProt Q9Y4E8)
T6 sequence (whole entry): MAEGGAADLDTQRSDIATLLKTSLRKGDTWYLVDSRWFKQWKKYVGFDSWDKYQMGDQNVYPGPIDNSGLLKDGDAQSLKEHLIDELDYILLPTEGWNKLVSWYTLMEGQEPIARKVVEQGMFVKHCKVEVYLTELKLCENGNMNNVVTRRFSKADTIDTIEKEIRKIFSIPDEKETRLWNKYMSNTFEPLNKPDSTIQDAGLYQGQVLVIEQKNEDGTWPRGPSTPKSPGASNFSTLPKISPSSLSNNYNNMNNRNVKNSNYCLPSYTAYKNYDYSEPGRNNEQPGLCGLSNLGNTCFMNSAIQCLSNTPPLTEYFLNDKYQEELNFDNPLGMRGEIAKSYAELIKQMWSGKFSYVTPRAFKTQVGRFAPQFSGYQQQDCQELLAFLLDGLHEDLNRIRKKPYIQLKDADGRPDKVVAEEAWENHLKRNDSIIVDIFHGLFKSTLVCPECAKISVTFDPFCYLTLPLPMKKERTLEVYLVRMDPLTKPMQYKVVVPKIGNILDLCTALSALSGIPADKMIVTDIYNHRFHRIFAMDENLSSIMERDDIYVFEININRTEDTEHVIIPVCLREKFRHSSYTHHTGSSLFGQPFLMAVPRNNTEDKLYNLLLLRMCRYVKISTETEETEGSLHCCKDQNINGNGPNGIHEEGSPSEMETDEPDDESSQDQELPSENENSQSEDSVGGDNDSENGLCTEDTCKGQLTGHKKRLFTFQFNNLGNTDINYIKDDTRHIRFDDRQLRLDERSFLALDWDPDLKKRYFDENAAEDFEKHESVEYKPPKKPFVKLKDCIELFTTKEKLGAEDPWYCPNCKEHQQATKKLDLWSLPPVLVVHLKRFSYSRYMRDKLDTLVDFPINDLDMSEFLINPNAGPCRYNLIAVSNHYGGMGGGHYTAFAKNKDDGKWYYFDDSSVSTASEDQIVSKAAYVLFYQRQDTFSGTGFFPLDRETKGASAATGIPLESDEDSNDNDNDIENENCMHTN
Outline: as §1

Sequence of USP10 (Q14694 whole entry): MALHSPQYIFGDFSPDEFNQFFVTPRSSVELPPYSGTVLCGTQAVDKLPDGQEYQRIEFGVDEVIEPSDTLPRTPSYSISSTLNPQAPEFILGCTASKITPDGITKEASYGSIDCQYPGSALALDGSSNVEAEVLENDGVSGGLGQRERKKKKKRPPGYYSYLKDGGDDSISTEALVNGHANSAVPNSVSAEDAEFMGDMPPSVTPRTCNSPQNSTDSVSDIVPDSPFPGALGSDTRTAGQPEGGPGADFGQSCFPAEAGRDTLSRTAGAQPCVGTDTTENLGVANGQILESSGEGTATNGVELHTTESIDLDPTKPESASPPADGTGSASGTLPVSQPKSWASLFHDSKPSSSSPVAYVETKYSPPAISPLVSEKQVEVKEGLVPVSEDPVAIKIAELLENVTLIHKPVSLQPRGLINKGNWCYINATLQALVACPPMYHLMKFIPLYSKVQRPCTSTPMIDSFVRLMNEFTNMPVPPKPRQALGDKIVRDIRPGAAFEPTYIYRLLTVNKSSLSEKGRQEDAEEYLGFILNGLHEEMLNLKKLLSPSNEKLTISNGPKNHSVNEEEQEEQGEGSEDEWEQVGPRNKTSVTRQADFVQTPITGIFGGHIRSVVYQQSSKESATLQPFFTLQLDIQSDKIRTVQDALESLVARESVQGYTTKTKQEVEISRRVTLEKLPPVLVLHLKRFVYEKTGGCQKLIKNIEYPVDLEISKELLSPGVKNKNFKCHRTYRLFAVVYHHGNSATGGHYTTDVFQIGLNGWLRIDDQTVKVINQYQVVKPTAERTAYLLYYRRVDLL
Sequence of UCHL1 (P09936 whole entry, looked up): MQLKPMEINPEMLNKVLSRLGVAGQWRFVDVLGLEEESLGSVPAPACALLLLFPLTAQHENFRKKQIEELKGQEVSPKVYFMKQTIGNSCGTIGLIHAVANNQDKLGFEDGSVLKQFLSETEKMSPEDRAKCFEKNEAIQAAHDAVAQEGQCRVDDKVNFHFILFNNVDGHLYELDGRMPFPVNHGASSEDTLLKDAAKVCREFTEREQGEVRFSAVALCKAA

COc1ccc(C2CCCN2C(=O)CCl)c(OC)c1 (centres undefined)
log2 ratio of Biotin-Ahx-Ub-VS probe labelling (OTUD6B): -0.302
log2 ratio of Biotin-Ahx-Ub-VS probe labelling (OTUD7B): -0.122
log2 ratio of Biotin-Ahx-Ub-VS probe labelling (PRPF8): 0.164
log2 ratio of Biotin-Ahx-Ub-VS probe labelling (PSMD7): -0.138
log2 ratio of Biotin-Ahx-Ub-VS probe labelling (UCHL1): -1.67 (active)
log2 ratio of Biotin-Ahx-Ub-VS probe labelling (UCHL3): -1.75 (active)
log2 ratio of Biotin-Ahx-Ub-VS probe labelling (UCHL5): -0.34
log2 ratio of Biotin-Ahx-Ub-VS probe labelling (USP10): -0.166
log2 ratio of Biotin-Ahx-Ub-VS probe labelling (USP15): -0.424
